PubChem BioAssay (Tox21)
Inconclusive results are not listed. Active and inactive are the calls of the source. Unless noted, calls follow the shape of the full dose curve.

Key:
[1] = Nuclear factor erythroid 2-related factor 2/antioxidant responsive element (Nrf2/ARE) small molecule agonists: qHTS cell viability counter screen in human keratinocytes (AID 1919968; active = well fitted curve in the direction sought with a large enough effect in the repeat runs; an effect the other way counts as inactive or inconclusive; also: nearly all actives have a fitted effect of over 55% in size)
Summary of the method: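 Viability counter-screen: KeratinoSens reporter cells, DMSO-delivered compounds, 23 h at 37 C, CellTiter-Fluor fluorescence.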

[2] = Nuclear factor erythroid 2-related factor 2/antioxidant responsive element (Nrf2/ARE) small molecule agonists: luciferase reporter gene qHTS assay in human keratinocytes (AID 1919969); also: nearly all actives have a fitted effect of over 35% in size
[3] = target: Gonadotropin-releasing hormone receptor (Homo sapiens) (UniProt P30968); assay: Human gonadotropin-releasing hormone receptor (GnRHR) small molecule agonists, calcium flux assay in GnRHR-HEK293 cells (AID 1920063); also: nearly all actives have a fitted effect of over 35% in size
Summary of the method: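 Tox21-format agonist screen using human GnRHR-expressing HEK293 cells and a fluorescent calcium dye; kinetic 3-min fluorescence reading after compound addition, 15-point concentration series run in triplicate.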

[4] = target: KiSS-1 receptor (Homo sapiens) (UniProt Q969F8); assay: Human kisspeptin (KISS1R) small molecule agonists, calcium flux assay in KISS1R-HEK293 cells (AID 1920064; active = well fitted curve in the direction sought with a large enough effect in the repeat runs; an effect the other way counts as inactive or inconclusive)
Summary of the method: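 Intracellular calcium mobilization in KISS1R-HEK293 cells was recorded by fluorescence (Ex/Em 480/540) for 3 min following compound addition to cells pre-loaded 1 h with calcium dye.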

[5] = G protein-coupled receptor (GPCR) small molecule agonists, calcium flux assay: HEK293 wild type cell line counter screen (AID 1920065)
Summary of the method: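 In this agonist-mode screen, ATP is the positive control and DMSO the vehicle. Cells grow 18 h before a 1 h dye incubation at 37 C; signal is taken at Ex/Em 480/540 over 3 min.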

[6] = p53 small molecule agonists, cell-based qHTS assay with human liver microsomes (AID 1963577);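 also: p53 response element beta-lactamase reporter cells with liver microsomes plus NADPH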
Summary of the method: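 p53RE-bla cells; 5 h settle, 37 C/5% CO2; cpd + HLM 0.5 mg/mL + NADPH 0.5 mg/mL (final); 16 h 37 C; LiveBLAzer 2 h RT dark; fluorescence readout.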

[7] = p53 small molecule agonists, cell-based qHTS assay with rat liver microsomes (AID 1963578)
Summary of the method: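 Rat liver microsome activation: microsomes 0.5 mg/mL, NADPH 0.5 mg/mL final; p53RE-bla cells, 16 h 37 C; LiveBLAzer readout, 2 h RT dark.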

[8] = p53 small molecule agonists, cell-based qHTS assay: qHTS cell viability counter screen (AID 1963581); also: nearly all actives have a fitted effect of over 45% in size
Summary of the method: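 Compounds are pinned onto HCT-116 p53RE-bla cells and left 16 h at 37 C. Following the reporter FRET read, ATP is quantified by CellTiter-Glo luminescence after 30 min at room temperature.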

[9] = p53 small molecule agonists, cell-based qHTS assay (AID 1963582; active = well fitted activation curve with a large enough effect in the signal ratio in the repeat runs, not every such curve was filed as active; the % refers to the signal ratio)
Summary of the method: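 Agonist activity was scored from beta-lactamase FRET fluorescence in p53RE-bla cells treated 16 h at 37 C with compounds in DMSO, substrate incubation being 2 h at room temperature.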

[10] = target: 5-hydroxytryptamine receptor 2A (Homo sapiens) (UniProt P28223); assay: 5-hydroxytryptamine receptor 2A (HTR2A) small molecule antagonists, cell-based qHTS assay (AID 1963586); also: nearly all actives have a fitted effect of over 45% in size
Summary of the method: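 Antagonist-mode intracellular calcium assay: DOI (4 nM) added after 5 min compound pre-incubation at room temperature to dye-loaded HTR2A-CHO cells. Fluorescence followed for 3 min, sampled every second.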

[11] = target: 5-hydroxytryptamine receptor 2A (Homo sapiens) (UniProt P28223); assay: 5-hydroxytryptamine receptor 2A (HTR2A) small molecule agonists, cell-based qHTS assay (AID 1963587); also: nearly all actives have a fitted effect of over 30% in size
Summary of the method: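 HTR2A-CHO cells, plated 18 h at 37 C/5% CO2, dye-loaded 1 h at 37 C; compounds in DMSO added by pin tool (agonist mode). Intracellular calcium flux read as kinetic fluorescence on FDSS over 2 min at 1 s intervals.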

[12] = target: Muscarinic acetylcholine receptor M1 (Homo sapiens) (UniProt P11229); assay: Cholinergic receptor muscarinic 1 (CHRM1) small molecule agonists, cell-based qHTS assay (AID 1963589); also: nearly all actives have a fitted effect of over 35% in size
Summary of the method: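 Stable CHRM1-CHO cells (human receptor) were incubated 18 h, dye-loaded for 1 h at 37 C and exposed to test compounds for agonist activity, with calcium-dependent fluorescence followed kinetically.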

[13] = cAMP Responsive Elements (CRE) small molecule agonists, cell-based qHTS assay (AID 1963590)
Summary of the method: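 FRET-based beta-lactamase readout (LiveBLAzer B/G, 2 h RT) quantified CRE activation in HEK 293T CRE-bla cells after 3 h treatment with DMSO-dissolved compounds.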

[14] = cAMP Responsive Elements (CRE) small molecule antagonists, cell-based qHTS assay (AID 1963591; active = well fitted inhibition curve with a large enough effect in the signal ratio in the repeat runs, not every such curve was filed as active; the % refers to the signal ratio)
Summary of the method: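 qHTS in CRE-bla HEK 293T cells: compound in DMSO, then 0.25 uM NKH477 (final), 3 h at 37 °C/5% CO2; beta-lactamase FRET read-out after 2 h substrate incubation.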

[15] = target: Beta-2 adrenergic receptor (Homo sapiens) (UniProt P07550); assay: Adrenergic beta2 receptor (ADRB2) small molecule antagonists, cell-based qHTS assay (AID 1963592); also: series mostly up to about 92 µM; nearly all actives have a fitted effect of over 50% in size
Summary of the method: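 Cells (CHO, stable ADRB2 overexpression) incubated 18-20hr at 37C; compounds added from DMSO; agonist mix (1nM isoproterenol, 100uM IBMX, 25uM Ro-20-1724) added; 0.5hr RT; d2-cAMP and anti-cAMP-cryptate added; 1hr RT; 665/615 nm read.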

[16] = target: Beta-2 adrenergic receptor (Homo sapiens) (UniProt P07550); assay: Adrenergic beta2 receptor (ADRB2) small molecule agonists, cell-based qHTS assay (AID 1963593);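 also: CHO cells stably overexpressing human ADRB2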
Summary of the method: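 CHO cells stably over-expressing ADRB2 were plated overnight at 37C, then dosed with compounds plus a stimulation mix containing 100uM IBMX and 25uM Ro-20-1724 for 0.5hr at room temperature. cAMP was measured by HTRF competition, 1hr.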

[17] = target: D(2) dopamine receptor (Homo sapiens) (UniProt P14416); assay: Dopamine D2 receptor (DRD2) small molecule agonists, cell-based qHTS assay (AID 1963594); also: nearly all actives have a fitted effect of over 35% in size
Summary of the method: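 HEK293 cells stably expressing DRD2 were cultured 24 h at 37 C, then given Ro20-1724 (0.1 mM final) and compounds for 10 min at room temperature. NKH477 (200nM) was then added for 30 min. cAMP was read by HTRF.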

[18] = target: D(2) dopamine receptor (Homo sapiens) (UniProt P14416); assay: Dopamine D2 receptor (DRD2) small molecule antagonists, cell-based qHTS assay (AID 1963595; active = well fitted inhibition curve with a large enough effect in the signal ratio in the repeat runs, with a control signal flat; the % refers to the signal ratio)
Summary of the method: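 Antagonist mode in DRD2-HEK293 cells: after compound addition with 0.1 mM Ro20-1724, cells received quinpirole (12 nM) and NKH477 (200 nM) for 30 min at room temperature; HTRF cAMP read after 1 h detection.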

[19] = target: Muscarinic acetylcholine receptor M1 (Homo sapiens) (UniProt P11229); assay: Cholinergic receptor muscarinic 1 (CHRM1) small molecule antagonists, cell-based qHTS assay (AID 1963588); also: nearly all actives have a fitted effect of over 40% in size
Summary of the method: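 CHRM1-CHO calcium-flux assay, antagonist mode. Cells were seeded 18 h, dye-loaded 1 h at 37 C and given compound for 5 min at RT, then acetylcholine was added at 50nM. FDSS fluorescence was read 3 min; 15 concentrations, three runs.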

Measured: Potency

Sequence of Gonadotropin-releasing hormone receptor (Homo sapiens) (P30968 whole entry, looked up): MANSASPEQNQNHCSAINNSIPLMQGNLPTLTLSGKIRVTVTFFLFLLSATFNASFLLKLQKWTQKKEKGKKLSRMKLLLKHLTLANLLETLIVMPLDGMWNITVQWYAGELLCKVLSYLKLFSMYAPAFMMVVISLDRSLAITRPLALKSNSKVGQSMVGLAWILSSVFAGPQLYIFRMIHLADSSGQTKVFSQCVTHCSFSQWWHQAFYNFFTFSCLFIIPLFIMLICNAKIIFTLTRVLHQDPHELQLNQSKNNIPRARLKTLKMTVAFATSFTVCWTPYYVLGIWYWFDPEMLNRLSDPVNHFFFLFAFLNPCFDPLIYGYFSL
Sequence of Beta-2 adrenergic receptor (Homo sapiens) (P07550 whole entry, looked up): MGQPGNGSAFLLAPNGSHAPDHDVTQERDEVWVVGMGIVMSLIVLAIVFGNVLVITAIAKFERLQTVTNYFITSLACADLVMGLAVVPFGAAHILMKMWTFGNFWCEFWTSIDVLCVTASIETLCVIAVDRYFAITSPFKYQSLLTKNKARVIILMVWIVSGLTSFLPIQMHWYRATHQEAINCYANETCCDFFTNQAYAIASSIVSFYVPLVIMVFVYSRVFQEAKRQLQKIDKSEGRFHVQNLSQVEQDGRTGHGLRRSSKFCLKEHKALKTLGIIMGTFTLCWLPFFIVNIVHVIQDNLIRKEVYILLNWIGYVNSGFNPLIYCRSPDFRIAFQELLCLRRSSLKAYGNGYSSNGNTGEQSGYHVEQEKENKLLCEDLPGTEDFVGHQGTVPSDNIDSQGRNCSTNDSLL
Sequence of 5-hydroxytryptamine receptor 2A (Homo sapiens) (P28223 whole entry, looked up): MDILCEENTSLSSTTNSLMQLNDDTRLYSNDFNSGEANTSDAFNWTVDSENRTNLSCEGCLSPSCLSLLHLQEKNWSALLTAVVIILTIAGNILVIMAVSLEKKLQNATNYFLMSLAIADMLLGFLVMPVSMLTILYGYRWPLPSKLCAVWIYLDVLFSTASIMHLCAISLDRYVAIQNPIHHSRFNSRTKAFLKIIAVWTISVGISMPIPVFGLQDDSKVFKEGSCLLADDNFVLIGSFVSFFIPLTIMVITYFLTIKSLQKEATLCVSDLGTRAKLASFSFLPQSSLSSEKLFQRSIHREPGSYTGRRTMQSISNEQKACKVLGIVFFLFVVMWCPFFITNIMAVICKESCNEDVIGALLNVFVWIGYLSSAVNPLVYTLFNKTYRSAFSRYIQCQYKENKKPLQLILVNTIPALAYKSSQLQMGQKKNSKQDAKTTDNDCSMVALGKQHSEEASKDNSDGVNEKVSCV
Sequence of D(2) dopamine receptor (Homo sapiens) (P14416 whole entry, looked up): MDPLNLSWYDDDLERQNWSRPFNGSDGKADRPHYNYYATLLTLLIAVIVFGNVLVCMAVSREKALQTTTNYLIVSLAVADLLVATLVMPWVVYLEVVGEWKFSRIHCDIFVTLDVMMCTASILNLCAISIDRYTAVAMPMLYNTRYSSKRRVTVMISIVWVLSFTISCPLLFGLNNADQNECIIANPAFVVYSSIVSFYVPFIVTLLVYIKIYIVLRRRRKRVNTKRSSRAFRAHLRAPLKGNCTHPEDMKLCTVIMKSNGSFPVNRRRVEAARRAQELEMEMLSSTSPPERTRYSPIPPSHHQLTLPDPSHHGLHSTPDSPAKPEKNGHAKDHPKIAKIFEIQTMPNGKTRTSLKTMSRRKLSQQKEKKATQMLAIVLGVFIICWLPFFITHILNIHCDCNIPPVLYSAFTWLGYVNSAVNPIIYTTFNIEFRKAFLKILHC
Sequence of Muscarinic acetylcholine receptor M1 (Homo sapiens) (P11229 whole entry, looked up): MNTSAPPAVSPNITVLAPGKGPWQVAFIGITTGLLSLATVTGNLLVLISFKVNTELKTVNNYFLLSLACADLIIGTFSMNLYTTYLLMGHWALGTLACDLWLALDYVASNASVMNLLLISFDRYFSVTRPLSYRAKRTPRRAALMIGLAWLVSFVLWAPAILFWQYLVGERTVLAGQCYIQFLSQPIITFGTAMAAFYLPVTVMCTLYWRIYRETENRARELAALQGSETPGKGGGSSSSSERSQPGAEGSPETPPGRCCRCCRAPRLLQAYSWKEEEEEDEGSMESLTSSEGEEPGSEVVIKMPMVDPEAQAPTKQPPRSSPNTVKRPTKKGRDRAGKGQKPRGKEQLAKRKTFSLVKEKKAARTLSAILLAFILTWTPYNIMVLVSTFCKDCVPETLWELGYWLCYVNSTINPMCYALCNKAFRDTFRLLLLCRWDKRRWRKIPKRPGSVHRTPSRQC
Sequence of KiSS-1 receptor (Homo sapiens) (Q969F8 whole entry, looked up): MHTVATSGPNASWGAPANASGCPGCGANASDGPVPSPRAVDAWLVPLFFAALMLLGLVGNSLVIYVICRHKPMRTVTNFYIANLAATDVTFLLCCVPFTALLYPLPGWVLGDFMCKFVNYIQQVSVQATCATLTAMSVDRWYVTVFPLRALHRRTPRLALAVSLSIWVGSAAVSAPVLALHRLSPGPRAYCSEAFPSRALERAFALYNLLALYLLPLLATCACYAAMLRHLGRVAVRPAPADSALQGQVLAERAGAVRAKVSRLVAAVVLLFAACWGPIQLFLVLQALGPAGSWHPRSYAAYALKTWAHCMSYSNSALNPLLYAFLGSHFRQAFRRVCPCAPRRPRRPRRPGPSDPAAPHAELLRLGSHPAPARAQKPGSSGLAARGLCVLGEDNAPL

CC(C)OC=O
not listed: [19]
inactive: all other assays above

CCO[Si](CCCN=C=O)(OCC)OCC
not listed: [9] | [16]
inactive: all other assays above

Oc1ccc(O)c2c(O)cccc12
not listed: [16]
inactive: all other assays above

CCOCOCC
not listed: [12] | [19]
inactive: all other assays above

COCc1ccc(COC)cc1
not listed: [12]
inactive: all other assays above

CCc1cnc(C(=O)O)c(C(=O)O)c1
inactive: all assays above

CCCCCCCC(OC)OC
not listed: [10]
inactive: all other assays above
